Source: PubChem BioAssay (Tox21)
Several values for one entry are separate records, joined by “and”; a condition that tells them apart may be missing. Equal values may be shown once. A structure can be active in one record and inactive in another. Activity calls are given as the source filed them. Entries that show only a call come without a potency. Unless noted, calls follow the shape of the dose curve; as a rule, active = well fitted curve in the direction sought with a large enough effect in the repeat runs; inconclusive = weak or mixed curves; inactive = no such curve, though single readings can be large; an effect the other way counts as inactive or inconclusive.

Experiments:
[1] = qHTS assay to identify small molecule antagonists of the thyroid receptor (TR) signaling pathway - cell viability counter screen (AID 743064); also: nearly all actives have a fitted effect of over 50% in size
In short: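 Rat GH3 pituitary tumor cells stably expressing two TR response elements driving luciferase were plated, rested 4 h, then dosed with library compounds and T3 (1 nM final). After 23.5 h at 37 °C, CellTiter-Fluor was added for 30 min and fluorescence recorded.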

[2] = qHTS assay to identify small molecule antagonists of the thyroid receptor (TR) signaling pathway (AID 743065); also: nearly all actives have a fitted effect of over 55% in size
In short: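 GH3.TRE-Luc rat pituitary cells (two TREs driving luciferase) were dosed with compound, then stimulated with 1 nM T3 (final) for 23.5 h at 37 C. ONE-Glo luminescence was the read-out, with CellTiter-Fluor fluorescence as the cytotoxicity counter-screen.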

[3] = tested on: thyroid hormone receptor (rat, GH3 cells); assay: qHTS assay to identify small molecule agonists of the thyroid receptor (TR) signaling pathway (AID 743066; calls by dose curve)
[4] = qHTS assay to identify small molecule antagonists of the estrogen receptor alpha (ER-alpha) signaling pathway - cell viability counter screen (AID 743074; calls by dose curve;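 also: HEK293 cells carrying ER-alpha-UAS-bla reporter stimulated with 17beta-estradiol; nearly all actives have a fitted effect of over 45% in size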)
[5] = qHTS assay to identify small molecule antagonists of the estrogen receptor alpha (ER-alpha) signaling pathway using the BG1 cell line - cell viability counter screen (AID 743081);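 also: compound given together with 17beta-estradiol as the ER stimulus; nearly all actives have a fitted effect of over 45% in size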
Aromatase (Homo sapiens) = Aromatase (Homo sapiens) (UniProt P11511); assay: qHTS assay to identify aromatase inhibitors (AID 743083); also: nearly all actives have a fitted effect of over 55% in size
[6] = biological target: Estrogen receptor (Homo sapiens) (UniProt P03372); assay: qHTS assay to identify small molecule antagonists of the estrogen receptor alpha (ER-alpha) signaling pathway (AID 743069; active = well fitted curve in the direction sought with a large enough effect in the signal ratio in the repeat runs, not every such curve was filed as active; inconclusive = weak or mixed curves, or effect the other way; inactive = no such curve, though single readings can be large or run the other way; the % refers to the signal ratio)
In short: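 Reporter cells (ER-alpha-bla, HEK293 background) are conditioned overnight in stripped-serum medium (2% charcoal-stripped FBS). Compound and 17beta-estradiol exposure runs 18 hr at 37C, 5% CO2.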

[7] = biological target: Estrogen receptor (Homo sapiens) (UniProt P03372); assay: qHTS assay to identify small molecule agonists of the estrogen receptor alpha (ER-alpha) signaling pathway (AID 743075; calls by dose curve;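 also: HEK293 GripTite cells with ER-alpha and UAS-driven beta-lactamase reporter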)
[8] = biological target: Estrogen receptor (Homo sapiens) (UniProt P03372); assay: qHTS assay to identify small molecule agonists of the estrogen receptor alpha (ER-alpha) signaling pathway using the BG1 cell line (AID 743079); conditions: BG1Luc4E2 cells, ERE-luciferase agonist, 22 h; activation: at 70.3 µM (top of the series); also: nearly all actives have a fitted effect of over 20% in size
[9] = qHTS assay to identify small molecule antagonists of the estrogen receptor alpha (ER-alpha) signaling pathway using the BG1 cell line (AID 743080; calls by dose curve;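 also: BG1 cells stimulated with 17beta-estradiol alongside compound; nearly all actives have a fitted effect of over 25% in size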)
In short: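 Endogenous full-length ER-alpha in BG1-Luc-4E2 cells drives a stably integrated 4×ERE luciferase gene; compounds were tested against 17beta-estradiol over 21.5 h, with luminescence and multiplexed viability fluorescence recorded.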
Potency is read from the fitted curve at half-maximal effect.

Sequence of Aromatase (Homo sapiens) (P11511 whole entry, looked up): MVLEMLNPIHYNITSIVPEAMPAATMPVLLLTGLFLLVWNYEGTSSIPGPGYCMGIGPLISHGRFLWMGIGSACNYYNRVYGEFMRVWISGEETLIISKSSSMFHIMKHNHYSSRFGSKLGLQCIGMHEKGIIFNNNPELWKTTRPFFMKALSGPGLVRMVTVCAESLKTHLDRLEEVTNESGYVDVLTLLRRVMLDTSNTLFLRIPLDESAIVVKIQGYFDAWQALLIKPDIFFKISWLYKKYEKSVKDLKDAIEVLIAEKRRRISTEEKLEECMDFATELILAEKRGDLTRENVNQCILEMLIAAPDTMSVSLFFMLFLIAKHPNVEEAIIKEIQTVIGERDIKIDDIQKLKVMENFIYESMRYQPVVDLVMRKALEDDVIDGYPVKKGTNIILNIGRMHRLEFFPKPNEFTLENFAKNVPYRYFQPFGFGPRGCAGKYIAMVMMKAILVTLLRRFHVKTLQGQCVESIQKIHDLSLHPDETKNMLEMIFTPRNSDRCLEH
Sequence of Estrogen receptor (Homo sapiens) (P03372 whole entry, looked up): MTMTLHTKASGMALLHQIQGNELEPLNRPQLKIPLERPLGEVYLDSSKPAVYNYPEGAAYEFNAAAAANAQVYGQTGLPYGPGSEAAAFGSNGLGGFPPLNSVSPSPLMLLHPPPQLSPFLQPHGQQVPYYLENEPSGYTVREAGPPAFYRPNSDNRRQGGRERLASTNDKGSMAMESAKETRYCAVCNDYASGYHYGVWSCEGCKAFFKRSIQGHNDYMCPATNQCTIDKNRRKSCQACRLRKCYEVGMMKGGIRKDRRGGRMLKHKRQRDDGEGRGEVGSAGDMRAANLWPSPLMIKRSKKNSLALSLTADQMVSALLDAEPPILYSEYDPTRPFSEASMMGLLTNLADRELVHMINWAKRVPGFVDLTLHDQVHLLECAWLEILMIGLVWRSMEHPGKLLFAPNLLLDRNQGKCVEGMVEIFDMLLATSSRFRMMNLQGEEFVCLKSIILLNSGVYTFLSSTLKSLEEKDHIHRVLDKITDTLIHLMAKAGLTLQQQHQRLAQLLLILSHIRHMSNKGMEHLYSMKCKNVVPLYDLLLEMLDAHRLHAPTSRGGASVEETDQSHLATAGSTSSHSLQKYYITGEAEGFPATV

NC(=O)C(Cl)Cl
Potency [1]: inactive | Potency [2]: inactive | Potency [3]: inactive | Potency [4]: inactive | Potency [5]: inactive | Potency (Aromatase (Homo sapiens)): inactive

O=S(=O)(O)F
Potency [1]: inactive | Potency [2]: inactive | Potency [3]: inactive | Potency [6]: inactive | Potency [7]: inactive | Potency [8]: inactive | Potency [9]: inactive | Potency [5]: inactive | Potency (Aromatase (Homo sapiens)): inactive

CNN
Potency [1]: inactive | Potency [2]: inactive | Potency [3]: inactive | Potency [4]: inactive | Potency [5]: inactive | Potency (Aromatase (Homo sapiens)): inactive

Cc1nn(-c2cc(NS(C)(=O)=O)c(Cl)cc2Cl)c(=O)n1C(F)F
Potency [1]: inactive | Potency [2]: inactive | Potency [3]: inactive | Potency [4]: inactive | Potency [5]: inactive | Potency (Aromatase (Homo sapiens)): inactive

O=C(NC(=O)c1c(F)cccc1F)Nc1ccc(Oc2ccc(C(F)(F)F)cc2Cl)cc1F
Potency [1]: 43.3 µM (active) | Potency [2]: 38.6 µM (active) | Potency [3]: inactive | Potency [4]: inactive | Potency [5]: inactive

CNC(C)(C)Cc1ccccc1
Potency [1]: inactive | Potency [2]: inactive | Potency [3]: inactive | Potency [4]: inactive | Potency [9]: inactive | Potency [5]: inactive | Potency (Aromatase (Homo sapiens)): inactive

Oc1ccc2[nH]cc(CCCCN3CC=C(c4ccccc4)CC3)c2c1
Potency [1]: 8.41 µM (active) | Potency [2]: 11.9 µM (active) | Potency [3]: inactive | Potency [4]: inactive | Potency (Aromatase (Homo sapiens)): inactive

CC1(C)C(C=C(Cl)Cl)C1C(=O)OC(C#N)c1ccc(F)c(Oc2ccccc2)c1 (stereo unspecified)
Potency [1]: inactive | Potency [3]: inactive | Potency [6]: inactive | Potency [4]: inactive | Potency [7]: inactive | Potency [8]: inactive | Potency [9]: inactive | Potency [5]: inactive

CN
Potency [1]: inactive | Potency [3]: inactive | Potency [4]: inactive | Potency [5]: inactive | Potency (Aromatase (Homo sapiens)): inactive

CC(O)C(=O)[O][Hg][c]1ccccc1 (stereo unspecified)
Potency [1]: 0.686 µM (active) | Potency [2]: 0.344 µM (active) | Potency [4]: 5.49 µM (active) | Potency [7]: 0.692 µM [fluorescent] (active) | Potency [5]: 3.06 µM (active) | Potency (Aromatase (Homo sapiens)): 0.969 µM (active)

CCOP(=O)(OCC)Oc1nc(Cl)c(Cl)cc1Cl
Potency [1]: 60.8 µM (active) | Potency [2]: 24.2 µM (active) | Potency [3]: inactive | Potency [7]: 12.2 µM [inconclusive] (active) | Potency [9]: 48.3 µM (active) | Potency [5]: inactive | Potency (Aromatase (Homo sapiens)): 27.1 µM (active)

CC(=O)[O-].CC(=O)[O-].O.O.O.[Pb+2]
Potency [1]: inactive | Potency [3]: inactive | Potency [4]: inactive | Potency [5]: inactive | Potency (Aromatase (Homo sapiens)): inactive

O=[N+]([O-])c1cc(C(F)(F)F)c(Cl)c([N+](=O)[O-])c1Nc1ncc(C(F)(F)F)cc1Cl
Potency [1]: 5.45 µM (active) | Potency [2]: 2.17 µM (active) | Potency [4]: 49 µM (active) | Potency [7]: 49 µM [inconclusive] (active) | Potency [5]: 68.6 µM (active) | Potency (Aromatase (Homo sapiens)): 2.73 µM (active)

O=C(O)CCCCCCNC1c2ccccc2CCc2ccccc21
Potency [1]: inactive | Potency [3]: 23.7 µM (active) | Potency [6]: inactive | Potency [7]: inactive | Potency [8]: inactive | Potency [9]: inactive | Potency [5]: inactive

[F][Sn]([c]1ccccc1)([c]1ccccc1)[c]1ccccc1
Potency [1]: 0.77 µM (active) | Potency [2]: 0.386 µM (active) | Potency [4]: 1.1 µM (active) | Potency [7]: 2.19 µM [inconclusive] (active) | Potency [9]: 1.93 µM (active) | Potency [5]: 7.7 µM (active)

CC[C@]1(O)CC[C@H]2[C@@H]3CCC4=CCCC[C@@H]4[C@H]3CC[C@@]21C
Potency [1]: inactive | Potency [2]: 8.41 µM (active) | Potency [4]: inactive | Potency [7]: 0.0005 µM [inconclusive] (active) | activation [8]: 5.41% (active) | Potency [9]: inactive | Potency [5]: inactive

O=C(O)[C@H](O)[C@@H](O)C(=O)O
Potency [1]: inactive | Potency [3]: inactive | Potency [6]: inactive | Potency [4]: inactive | Potency [7]: inactive | Potency [8]: inactive | Potency [9]: inactive | Potency [5]: inactive | Potency (Aromatase (Homo sapiens)): inactive

O=c1[nH]c(Cl)c(Cl)cc1Cl
Potency [1]: inactive | Potency [3]: inactive | Potency [4]: inactive | Potency [5]: inactive | Potency (Aromatase (Homo sapiens)): inactive

[Cl-].[Cl-].[Sn+2]
Potency [1]: inactive | Potency [2]: inactive | Potency [3]: inactive | Potency [4]: inactive | Potency (Aromatase (Homo sapiens)): inactive

c1cc[n+]2c(c1)-c1cccc[n+]1CC2
Potency [1]: inactive | Potency [3]: inactive | Potency [6]: inactive | Potency [4]: inactive | Potency [7]: inactive | Potency (Aromatase (Homo sapiens)): inactive

COc1ccc(Cc2nccc3cc(OC)c(OC)cc23)cc1OC
Potency [1]: inactive | Potency [3]: inactive | Potency [4]: inactive | Potency [5]: inactive | Potency (Aromatase (Homo sapiens)): inactive

CC(=O)[O][Pb]([c]1ccccc1)([c]1ccccc1)[c]1ccccc1
Potency [1]: 0.686 µM (active) | Potency [2]: 0.077 µM (active) | Potency [6]: 54.9 µM [cytotoxic] (active) | Potency [4]: 6.92 µM (active) | Potency [7]: 49 µM [inconclusive] (active) | Potency [5]: 10.9 µM (active) | Potency (Aromatase (Homo sapiens)): 0.193 µM (active)

CCC[CH2][Sn]([CH2]CCC)([CH2]CCC)[CH2]CCC
Potency [1]: 30.6 µM (active) | Potency [2]: 19.3 µM (active) | Potency (Aromatase (Homo sapiens)): inactive

CC(=O)C(Cl)C(=O)N(C)C (stereo unspecified)
Potency [1]: inactive | Potency [3]: inactive | Potency [6]: inactive | Potency [4]: inactive | Potency [7]: inactive | Potency [8]: inactive | Potency [9]: inactive | Potency [5]: inactive | Potency (Aromatase (Homo sapiens)): inactive

N#CC(C#N)=NNc1cccc(Cl)c1
Potency [1]: 3.44 µM (active) | Potency [2]: 0.969 µM (active) | Potency [6]: 0.692 µM [inconclusive] (active) | Potency [9]: 2.17 µM (active) | Potency [5]: 5.45 µM (active) | Potency (Aromatase (Homo sapiens)): 2.73 µM (active)

CCC(OC(C)=O)C(CC(C)NC)(c1ccccc1)c1ccccc1 (stereo unspecified)
Potency [1]: 19.5 µM (active) | Potency [2]: 19.5 µM (active) | Potency [7]: inactive

CCCCn1cc[n+](C)c1.[Cl][Fe-]([Cl])([Cl])[Cl]
Potency [1]: inactive | Potency [2]: inactive | Potency [3]: inactive | Potency [4]: inactive | Potency [5]: inactive | Potency (Aromatase (Homo sapiens)): inactive

O=S1OCC2C(CO1)C1(Cl)C(Cl)=C(Cl)C2(Cl)C1(Cl)Cl (stereo unspecified)
Potency [1]: 61.2 µM (active) and 54.4 µM (active) | Potency [2]: 61.2 µM (active) and 61.1 µM (active) | Potency [6]: inactive | Potency [4]: inactive | Potency [7]: 43.7 µM [inconclusive] (active) and inactive | Potency [8]: 1.94 µM (active) | Potency [9]: 61.2 µM (active) and 61.1 µM (active) | Potency [5]: inactive | Potency (Aromatase (Homo sapiens)): 27.3 µM (active)

CC(=O)[O-].CC(=O)[O-].CC(=O)[O-].[Sb+3]
activity change, negative = cytotoxic [1]: 15.9% [at 8.44 µM] (inactive) | activation [3]: 0.26% [at 8.08 µM] (inactive) | activity, negative = cytotoxicity [4]: 16.3% [at 6.72 µM] (inactive) | activity change, negative = cytotoxicity [5]: 10.6% [at 8.47 µM] (inactive) | activity, negative = inhibition (Aromatase (Homo sapiens)): 2.18% [at 8.47 µM] (inactive)

O=S1(=O)OCC2C(CO1)C1(Cl)C(Cl)=C(Cl)C2(Cl)C1(Cl)Cl (stereo unspecified)
Potency [1]: 54.5 µM (active) | Potency [2]: 48.6 µM (active) | Potency [6]: inactive | Potency [7]: inactive | Potency [8]: inactive | Potency [5]: inactive | Potency (Aromatase (Homo sapiens)): 54.5 µM (active)

CCN1CCC2(CC1)COc1cc3c(cc12)N(C(=O)c1ccc(-c2ccc(-c4nnc(C)o4)cc2C)cc1)CC3
Potency [1]: 14.2 µM (active) | Potency [2]: 2.52 µM (active) | Potency [4]: 50.7 µM (active) | Potency [7]: inactive | Potency (Aromatase (Homo sapiens)): 28.3 µM (active)
